Assay outcomes from PubChem.
A selection: hits, their analogues and other compounds. The true share with any hit is near 1.1%.
VLA-4 inh: inhibition in human VLA-4 binding assay, primary screen, VLA-4 allosteric modulator project, MLPCN library, flow cytometry, VLA-4 expressing cells; ligand binding flow cytometry; inhibition, % (about 7 µM as worked out from the volumes in the protocol); actives 0.2% (n = 330,000); in the data active = inhibition above about 50%
ABCB6 inh MLPCN: ABCB6 transporter inhibitors, primary screen, K562-ABCB6 cells, flow cytometry, MLPCN library | AID 602162, 2011 | ATP-binding cassette sub-family B member 6 (Homo sapiens), Q9NP58 | K562-ABCB6 porphyrin accumulation, 1 h; active compounds read low | fluorescence ratio to DMSO, % at 10 µM | actives 0.19% (n = 360,000);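 active = fluorescence ratio to DMSO below 75%, the collection mean minus 3 SD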;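 note: signal is porphyrin accumulated inside mitochondria; 100% equals median channel fluorescence of DMSO control wells; lower ratio means ABCB6 inhibition with less porphyrin fluorescence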
Granule exo inh: LAMP-1 surface exposure blockers, TALL-104 cells – cell-based, flow cytometry, MLPCN library, primary screen; actives 0.66% (n = 360,000); inhibition, % at 10 µM; AID 651702, 2012; TALL-104 LAMP-1 surface exposure; cells stimulated with thapsigargin and PMA;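 active = inhibition above about 55%, limit read from the data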
CaV13 FRET inh: Primary screen for inhibitors of IQ motif and Ca2+-dependent inactivation inhibitor domain binding in CACNA1D, Förster resonance energy transfer in living cells, … | actives 0.098% (n = 340,000) | inhibition, % at 12.3 µM | HEK cells, CFP/YFP FRET ICDI-IQ, plate reader, 10 min; percent FRET-ratio fall versus neutral wells | AID 743397;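 active = mean replicate inhibition of at least 30% and at least 1% of replicates passing that level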;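 note: 0% = median of the neutral control wells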
Exocytosis CP01: inhibitors of lytic granule exocytosis, confirmation, TALL-104 cells, flow cytometry, Cherry Pick01; shares compounds with Granule exo inh; LAMP-1 externalization; stimulated with PMA plus thapsigargin; inhibition, % at 10 µM; actives 11% (n = 1,500); in the data active = inhibition above about 60%;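 note: 0% = stimulated vehicle wells and 100% = unstimulated wells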
Active calls of the source: *; . = no result given.

SMILES	VLA-4 inh	ABCB6 inh MLPCN	Granule exo inh	CaV13 FRET inh	Exocytosis CP01
Nc1c(C(=O)NCc2ccco2)c2nc3ccccc3nc2n1Cc1ccccc1	-2.3	95.0	21.7	-3.9	.
COc1ccc(Cn2c(N)c(C(=O)NCc3ccco3)c3nc4ccccc4nc32)cc1	-25.5	99.0	58.6*	.	18.5
COc1ccc(-n2c(/C=C/c3ccc(O)c(OC)c3)nc3ccccc3c2=O)cc1	-229.4	108.0	57.8*	-7.7	-3.5
CC12CNCC(C)(CNC1)C2O (stereo unspecified)	7.4	98.0	-0.5	-8.2	.
COc1cccc(-n2c(/C=C/c3ccc(O)c(O)c3)nc3ccccc3c2=O)c1	-52.2	129.0	6.2	-9.5	.
